From the supplement of paper PMC10338343
± gives the standard deviation.

tested on: MILI (PIWIL2) piRISC loaded with L1MC piRNA (26 nt); experiment: pre-steady-state target cleavage rate (min^-1); guide: L1MC piRNA 5'p-UAACUAAAUACUAUGCAAGCUGUAGG; MIWI and MILI are mouse PIWI proteins and EfPiwi is from a freshwater sponge; tags in brackets are library labels; higher = faster piRNA-guided slicing of the target; settings: auxiliary factor: 500 nM mouse GTSF1
In short: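 With or without 500 nM GTSF1 partner protein, 1 nM active affinity-purified piRISC carrying one synthetic guide was mixed with 0.1 nM transcribed, DNA-blocked target RNA library in HEPES–potassium acetate buffer at 33 °C for 0–8 or 0–960 min. Uncleaved targets were sequenced and normalised to depth and to weakly complementary targets, three trials were pooled, and k3 was capped at 0.0001 min^-1. The pre-steady-state cleavage rate came from a burst-and-steady-state fit.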

Row | Sequence | pre-steady-state target cleavage rate
1 | UCCUGCUACAGCUUGCAUACUAUUUACAAA | 0.0741 ± 0.024
2 | UCCUGGUACAGCUUGGAUACUAUUUAGUUA | 0.153 ± 0.059
3 | UCCUGGUACUCCUUGCAUAGUAUUUAGUUA | 0.217 ± 0.046
4 | UCCUGGAUGUGCUUGCAUAGUAUUAAGAUA | 0.00523 ± 0.0046
5 | UCCUGGAUGUCGAUGCAUAGUAUUGUAGUUA | 0.0505 ± 0.016
6 | UCCUGCUACAGCUUGGAUAGUAUUUACUUA | 0.00864 ± 0.0043
7 | UCCUGGAUCAGCUUCGUUAGUAUUUAGUAA | 0.02 ± 0.0056
8 | UCCUGGAUGUCGAACGAUAGUAUUUAGUAA [g3:g14:cont:t1A] | < 0.0001
9 | UCCUGGAUCAGCUUGCAUAGAAUUUACAAA | 0.00722 ± 0.0036
10 | UCCUGGAACAGCUUGCAAACUAUUUAGUUA | 0.0282 ± 0.0064
11 | UCCUCCUACAGCUUGCAUAGAAUAUAGUUA | 0.0822 ± 0.019
12 | UCCUCCUACAGCUUCCAUAGUAAUUAGUUA | 0.0149 ± 0.0069
13 | UCCUGGAACAGCUUGCAUAGUAUUUACUAA | 0.0459 ± 0.013
14 | UCCUGGAUGUCGAAGCACAGUAUUUAGUUA | 0.00819 ± 0.0038
15 | UCCUGGAACAGCUUGCAUAGUAUUAACUUA | 0.0356 ± 0.0096
16 | UCCUCCUACAGCUUGCUAAGUAUUUUCAAA | 0.0625 ± 0.017
17 | UCCUGGAUGUCCUUGGUUAGUAUUUAGUAA | 0.0915 ± 0.022
18 | UCCUGGAACACGAUGCAUAGUAUUUAGAAA | 0.072 ± 0.018

Row | Sequence | pre-steady-state target cleavage rate
19 | UCCUGGAUCAGCUACCAUAGUAUUUAGAAA | 0.024 ± 0.0091
20 | UCCUGGAUCAGCUUGCAUAGAAUUAAGUUA | 0.0383 ± 0.011
21 | UCCUCCUUCAGCUUGCAUAGAAUUUAGUUA | 0.0772 ± 0.016
22 | UCCUGGAUCAGCUUGCAUAGUAUUUAGCUA | 0.00534 ± 0.0036
23 | UCCUGGAACAGCUUGCAUAGAUAUUAGUAA | 0.0101 ± 0.0057
24 | UCCUGGAACAGCUUGCAUAGUAUUAAGAAA | 0.154 ± 0.045
25 | UCCUGGAUGAGCUACCAUAGUAUUUAGAAA | 0.00557 ± 0.0043
26 | UCCUGGUACAGCUUGCAUACUAUUUACUUA | 0.05 ± 0.014
27 | UCCUGGAUGUCCAUGCAUAGUAUUUAGUAA | 0.0373 ± 0.011
28 | UCCUGGAUGUGCUUGCAUAGUAAUUACUUA | 0.00537 ± 0.0033
29 | UCCUGCUACAGCUUGCAAUCUAUUUUCAAA | 0.00419 ± 0.0036
30 | UCCUGGAUGAGGUUGCAUACUAUUUAGUUA | 0.0167 ± 0.006
31 | UCCUGGUACAGCUUGCAUAGUAUAAUCAAA | 0.0264 ± 0.0091
32 | UCCUGGAACAGCUUGCAUAGUAUAUACAAA | 0.0873 ± 0.03
33 | UCCUGGAUGUCGAUGCAUAGUAUUUCAGUUA | 0.108 ± 0.025
34 | UCCUGGAUGUGCUACCAUAGUAUUUAGUAA | 0.0454 ± 0.011
35 | UCCUGGAUCAGCUUGCUUAGUAUUUAGAUA | 0.15 ± 0.023

same assay, conditions: auxiliary factor: none (no GTSF1)

Row | Sequence | pre-steady-state target cleavage rate
36 | UCCUGGAUGAGCUUGCAUAGAUAUUACAAA | < 0.0001
37 | UCCUGGAUGUCGAACGUUAGUAUUUAGUAA | < 0.0001
38 | UCCUGGAUGUCGAACCAUAGUAUUGAGUUA | < 0.0001
39 | UCCUGGAUGUCGAUCCAUAGAAUUUAGUUA | < 0.0001
40 | UCCUGGAUGUCGAACGUAUUUAUUUAGUUA | < 0.0001
